BJeLR lethal – kills HRASV12-expressing BJeLR cells; 300,000 compounds, 0.17% hits; inhibition, % (test concentration not listed); BJeLR (HRASV12) viability, CellTiter-Glo ATP luminescence, 48 h; AID 1554; in the data active = inhibition above about 50%
PrP 5UTR inh – suppresses PrP 5' UTR mRNA reporter expression. AID 488862. inhibition, % (test concentration not listed). cell-based PrP 5' UTR mRNA reporter, plate reader. 340,000 compounds, 0.35% hits; in the data active = inhibition above about 52%
RecA intein inh – Mtb RecA intein splicing inhibition | cell-free RecA intein splicing, fluorescence | AID 2221 | inhibition, % (no concentration beside the values) | 290,000 compounds, 0.75% hits; in the data active = inhibition above about 30%
PrPC surface inh – inhibitors of human cell surface prion protein PrPC; P04156; TR-FRET read-out; inhibition, % at 13.8 µM; 370,000 compounds, 0.43% hits; AID 720596; in the data active = inhibition above about 24%
Mtb hypoxia rep – inhibitors of hypoxia-regulated fluorescent reporter in Mycobacterium tuberculosis; 300,000 compounds, 0.1% hits; M. tuberculosis hypoxia-regulated fluorescent reporter, fluorescence; fluorescence inhibition, % (concentration not given with the values); in the data active = fluorescence inhibition mostly above about 23%, no sharp cut-off; inactive = mostly below about 17%
SARS 3CLpro inh-1 – SARS-CoV 3CLpro protease inhibition | recombinant SARS-CoV 3CLpro, quenched FRET peptide cleavage | inhibition, % at 6 µM | 290,000 compounds, 0.14% hits | AID 1706; in the data active = inhibition above about 12%
SARS 3CLpro inh-2 – confirmation of SARS coronavirus 3C-like protease inhibitors; shares compounds with SARS 3CLpro inh-1; QFRET protease activity assay, 3CLpro; inhibition, % at 6 µM; 380 compounds, 36% hits; AID 1879; in the data active = inhibition above about 13%
Numbers stand for hits; – = inactive; · = no result shown. The list is not random: actives were taken first. Their share in the collection is about 1.4%.

SMILES	BJeLR lethal	PrP 5UTR inh	RecA intein inh	PrPC surface inh	Mtb hypoxia rep	SARS 3CLpro inh-1	SARS 3CLpro inh-2
CC(=O)Nc1cccc(NC(=O)CSc2nc(C3CC3)nc3ccccc23)c1	–	–	–	–	–	–	·
COc1ccc(S(=O)(=O)N2CCCCC2)cc1NC(=O)CSc1ncnc2ccccc12	–	–	–	–	–	–	·
NC(=O)CCn1c(C(=O)c2ccc(Cl)cc2)c2ccccc2[n+]1[O-]	–	–	–	–	–	46.5	47.8
O=C(Nc1nc(-c2cccs2)cs1)c1ccc(Cl)s1	–	–	–	–	·	–	·
CCCNC(=O)N1C2=NC(C(=O)OC)=C(C(=O)OC)C3N(Cc4ccccc4)c4ccccc4[C@]23CC1CO (stereo not given in full)	·	·	·	·	–	·	·
CCCCCn1c(N)c(C(=O)NCCN2CCOCC2)c2nc3ccccc3nc21	–	–	–	–	·	–	·
COC(=O)C1=C(C)NC(=S)NC1c1ccc(-c2ccccc2C(=O)OC)o1 (stereo not given)	–	–	–	–	–	13.1	–
O=C(NCc1ccc(F)cc1)c1ccc(S(=O)(=O)Nc2cccc(C(F)(F)F)c2)cc1	–	–	–	–	–	17.6	–
CC(C)c1ccc(N(C(=O)c2csnn2)C(C(=O)NC2CCCC2)c2cccnc2)cc1 (stereo not given)	–	–	–	–	–	15.4	20.1
Cc1ccc(C(=O)NN=Cc2ccc([N+](=O)[O-])s2)cc1	·	·	·	·	–	·	·
CCCC(=O)Oc1ccc2c(C)cc(=O)oc2c1	–	–	–	–	–	17.3	24.1
FC(F)(F)c1cccc(NC(=S)NNC(=S)NCc2ccccc2)c1	–	–	–	–	–	13.6	–
O=C(Oc1ccc2ccc(=O)oc2c1)c1cccs1	–	–	–	–	–	19.9	34.8
COc1cccc(N2C(=O)/C(=C/c3ccc(C)o3)C(=O)NC2=S)c1	–	–	–	–	–	13.0	–
CC(CCc1ccccc1)=NNC(=O)COc1ccccc1C	·	·	·	·	–	·	·
O=C(/C=C/c1ccc(Cl)c([N+](=O)[O-])c1)NCc1cccnc1	–	–	–	–	·	17.9	18.5
Cc1cc(C)n(-c2nc3ccccc3s2)n1	–	–	–	–	–	–	·
COC(=O)C1C(c2cccc(C(F)(F)F)c2)NC(=O)N(Cc2ccccc2)C1C (stereo not given)	·	·	·	·	–	·	·
CCCCOc1ccc(CONS(=O)(=O)c2ccc(NC(C)=O)cc2)cc1Cl	–	–	–	–	–	19.3	–
CC(C)(C)OC(=O)NCCC(=O)Oc1ccc2ccc(=O)oc2c1	–	–	–	·	·	28.9	59.2
COc1ccc(Nc2oc(COc3ccc(C)cc3)nc2C#N)cc1	–	–	–	–	–	12.7	–
COc1ccc(NS(=O)(=O)c2ccc3oc(Nc4ccc5c(c4)OCCO5)nc3c2)cc1	–	–	–	–	·	13.3	–
COCCOC(=O)/C(C#N)=C/c1cn(Cc2ccccc2)nc1-c1cccnc1	–	–	–	–	–	15.8	–
N#Cc1c(NC(=S)NC(=O)c2ccccc2)sc2c1CCC2	–	–	–	–	·	21.2	–
C/C=C(/C)C(=O)Nc1cccc(C2=NOC3(C2)C[C@@H](C(N)=O)N(C(=O)[C@H]2CCC(=O)N2)C3)c1 (stereo not given in full)	–	–	–	–	·	·	·
SMILES	BJeLR lethal	PrP 5UTR inh	RecA intein inh	PrPC surface inh	Mtb hypoxia rep	SARS 3CLpro inh-1	SARS 3CLpro inh-2
O=C1c2[nH]nc(-c3ccccc3O)c2C(c2ccccc2F)N1Cc1ccco1 (stereo not given)	–	–	–	–	–	13.0	–
Cc1ccc(C)c(OC(C)C(=O)Nc2nccs2)c1 (stereo not given)	–	–	–	–	–	12.6	–
Cc1cc(=O)oc2cc(NC(=O)c3ccccc3OC(F)F)ccc12	–	–	–	–	–	13.1	–
C=CCC(Cc1ccc(F)cc1)C(=O)OCC1CCCN1C(=O)C(CC=C)CC(=O)NC(CO)Cc1ccccc1 (stereo not given)	·	·	·	·	–	·	·
CC(=NNc1cc(C)nc(-c2ccccc2)n1)c1cccc([N+](=O)[O-])c1	·	·	·	·	–	·	·
CC(C)CC1NC(=O)C(CO)NC(=O)c2cc([N+](=O)[O-])cc(I)c2OCCC(C(N)=O)NC1=O (stereo not given)	·	·	·	·	–	·	·
CC(C)CC1NC(=O)C(C(C)C)NC(=O)c2cc([N+](=O)[O-])cc(I)c2NCCC(C(N)=O)NC1=O (stereo not given)	·	·	·	·	–	·	·
N#CCCn1cc(C=C2C(=O)NC(=O)NC2=O)c(-c2ccccc2)n1	–	–	–	–	–	–	·

High-throughput results (PubChem BioAssay)
